The list is not random: actives were taken first. Their share in the collection is about 17%.
HepG2 viability = counter-screen for TGF-b inhibitors: cytotoxicity in HepG2 cells. HepG2 CAGA-GFP viability, ATP luminescence, 18 h. Potency, µM (doses to about 46.1 µM), for inactives: top-dose activity change, negative = cytotoxicity, most hits filed as cytotoxic. hit rate 0.76% among 410,000. AID 588856
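CellTiter-Glo luminescence gave cytotoxicity after 18 hours at 37 degrees C. The cells were HepG2 CAGA-GFP in 1% FBS DMEM, stimulated with 500 pg/mL TGF-beta after compound addition. %Activity was normalised to no-cell wells (complete cell-killing) and DMSO (no toxicity), and curves were fitted and classified.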
TGFb SMAD3 inh = inhibitors of TGF-b signaling; hit rate 1.2% among 410,000; Potency, µM (series often up to 46.1 µM), without a hit: top-dose activity, negative = inhibition, most hits filed as inhibitors; AID 588855; HepG2 CAGA-GFP TGF-b/SMAD3 reporter, GFP fluorescence, 18 h; TGF-beta stimulated, 500 pg/mL final; further: on the % scale 0 is the no-effect control and ±100 the full control effect; nearly all actives have a fitted effect of over 65% in size
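HEPG2 CAGA-GFP, 1000 cells/well; 2 h settle, 37 C; cpd via pin tool; TGF-b 500 pg/mL final; 18 h, 37 C; GFP imaging ex488/em500-530; %Activity normalised to -TGF-b and +DMSO controls; CRC fit, curve class.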
S2 tox = reduces viability in counter-screen for ATXN expression inhibitors; hit rate 0.49% among 400,000; S2 cells (HEK-293 line with an ATXN2-luciferase reporter) viability, CellTiter-Fluor protease fluorescence, 24 h; Potency, µM (highest dose often 56.7 µM), actives largely listed as cytotoxic; further: nearly all actives have a fitted effect of over 40% in size
ATXN2 expr inh = ATXN2 expression inhibition | HEK-293 ATXN2-luciferase reporter, luminescence, 24 h | Potency, µM (doses to about 57 µM), for the others: at the highest dose activity change, negative = inhibition, actives largely listed as inhibitors | hit rate 0.72% among 360,000; further: on the % scale 0 is the no-effect control and ±100 the full control effect; nearly all actives have a fitted effect of over 55% in size
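qHTS (up to 57 uM final) was run with 24 h compound exposure of reporter cells at 37 °C. Each well was multiplexed: SteadyGlo luminescence measured ATXN2-luciferase expression after a fluorogenic Gly-Phe-AFC viability readout (25 uM final).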
TDP1 cell noCPT = qHTS for Inhibitors of human tyrosyl-DNA phosphodiesterase 1 (TDP1): qHTS in cells in absence of CPT. hit rate 15% among 420,000. DT40 Tdp1-/- hTDP1 cells, no CPT, ATP luminescence, 48 h. Potency, µM (highest dose often 46.2 µM), for the others: top-dose activity change, negative = growth inhibition, usual class: inhibitors; further: on the % scale 0 is the no-effect control and ±100 the full control effect; nearly all actives have a fitted effect of over 55% in size
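Readout: luminescence from CellTiter-Glo after 30 min in the dark at RT. Cells: DT40 Tdp1-/- with stable hTDP1, 400/well. Exposure: compounds alone, ≥48 hr, 37 °C.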
TDP1 cell CPT = DT40-hTDP1 cell growth loss with CPT | chicken DT40 Tdp1-/-;hTDP1 cells + 20 nM CPT, ATP luminescence, 48 h | Potency, µM (doses to about 46.2 µM), for inactives: top-dose activity change, negative = growth inhibition, actives largely listed as inhibitors | hit rate 12% among 420,000 | AID 686979; further: on the % scale 0 is the no-effect control and ±100 the full control effect; nearly all actives have a fitted effect of over 55% in size
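Cell growth measured by CellTiter-Glo luminescence after a minimum 48 h, 37 C compound exposure with 20 nM CPT in Tdp1-knockout DT40 cells stably expressing hTDP1, seeded 400/well; qHTS titration format.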
The depositor's hits bear a star; i = inactive; ? = inconclusive; . = no result given. The call rests on the fitted dose curve; in most records, active means well fitted curve in the direction sought with a large enough effect; inconclusive means small, poorly fitted or top-dose-only effect, or another doubt; inactive means no such curve, though single readings can be large; an effect the other way counts as inactive or inconclusive. Potency means the concentration at half of the fitted maximal effect.

SMILES	HepG2 viability	TGFb SMAD3 inh	S2 tox	ATXN2 expr inh	TDP1 cell noCPT	TDP1 cell CPT
O=C(NC1CC(=O)N(c2cccc(F)c2)C1)c1cc2ccccc2o1 (centres undefined)	-22%	?	.	.	?	-27%
Cc1ccc(Cl)cc1NC(=O)C1CCN(C(=O)c2cnn(-c3ccccc3)c2-n2cccc2)CC1	-35%	?	i	-19%	21µM*	-30%
CC(=O)c1nnn(-c2nc(C#N)nc(N3CCOCC3)n2)c1C	20%	8%	.	.	?	-1%
Cc1c(C(=O)/C=C/c2cccs2)oc2ccc(F)cc12	-24%	-8%	i	116%	?	?
O=C(CSc1nnc(CNc2ccc(F)cc2)o1)N1c2ccccc2Sc2ccccc21	3%	-10%	i	-21%	26µM*	21µM*
O=C(Nc1ccc2c3c(cccc13)CC2)c1ccccc1	-25%	-8%	i	.	?	?
O=C1CNC(=S)N1Cc1ccccc1Cl	-5%	3%	i	.	-5%	5%
O=C(COC(=O)c1ccc(Cl)nc1)Nc1ccc(S(=O)(=O)N2CCCC2)cc1	7%	3%	i	-6%	0%	-13%
CCOC(=O)Cc1ccc(NC(=O)N2CC(C)Oc3ccc(Cl)cc32)cc1 (centres undefined)	-19%	0%	.	.	?	16µM*
COc1ccc(CN(C)c2ccc(-c3nc(C)no3)cc2[N+](=O)[O-])cc1	-47%	?	?	-15%	8.2µM*	10µM*
Cc1ccc(/C=C2/NC(=O)N(Cc3ccccc3)C2=O)o1	-47%	?	i	14%	23µM*	16µM*
Cc1cccc(N(CC(=O)NC2CCCCC2)C(=O)c2c(C)noc2C)c1	9%	-2%	i	3%	-3%	2%
CCCCCCn1c(=O)n2n(c1=O)C[C@]1(OC(=O)NCc3ccccc3F)CN(S(=O)(=O)c3ccc(C)cc3)C[C@]1(O)C2	50%	?	?	-19%	15µM*	?
Cc1cc(C)c(S(=O)(=O)NCC2CCC(C(=O)NCCCN3CCC(C)CC3)CC2)c(C)c1 (centres undefined)	-31%	-6%	i	-8%	?	?
CC(C)NC(=O)C1CCN(C(=O)c2cc3sccc3n2Cc2ccc(Cl)cc2)CC1	-46%	?	?	?	1.5µM*	1.6µM*
O=C(CN1CCN(S(=O)(=O)c2ccc(Br)cc2)CC1)Nc1ccccc1F	14µM*	-8%	i	-13%	-19%	-19%
Cc1onc(-c2ccccc2)c1C(=O)NNC(=S)NC(=O)/C=C/c1ccccc1	-12%	?	i	?	18µM*	21µM*
COC(=O)c1ccccc1S(=O)(=O)N1CCC(C(=O)OCC(=O)c2ccccc2OC)CC1	-2%	0%	i	-1%	-13%	?
Cc1ccc(S(=O)(=O)Nc2nc3ccccc3nc2NCC2CCCO2)cc1C (centres undefined)	-1%	2%	i	-5%	?	21µM*
Cc1cccc(C(=O)Nc2c(-c3ccccc3)nc3cc(C)ccn23)c1	-1%	-9%	?	5%	21µM*	?
Cc1ccc(S(=O)(=O)N2CCN(Cc3ccccc3)CC2)s1	-36%	-4%	i	-8%	-20%	-17%
CCCCC(CC)CO (centres undefined)	-21%	2%	i	-2%	-4%	?
CSCCCNC(=S)Nc1ccc(N2CCOCC2)cc1	2%	23%	i	-5%	-13%	16%
